Data reported in PubChem BioAssay (EPA / NIEHS).
Activity calls are given as the source filed them. The calls were made as follows: active = hit-call score of the fitted dose curve at least 0.9, where 1 is the maximum; inactive = score below 0.9.

Assays:
Conditions in all cases: mRNA level, 48 h; actives raise or lower the signal
[1] = read-out: NAD(P)H dehydrogenase [quinone] 1 (NQO1), NQO1 (gene 1728); assay: LTEA_HepaRG_NQO1: Life Technologies and Expression Analysis (LTEA) Assay for NAD(P)H dehydrogenase [quinone] 1 (NQO1) using HepaRG (AID 2283526)
Procedure, shortened: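 qRT-PCR read-out (Fluidigm TaqMan), normalized to three housekeeping genes, after 48 h chemical exposure of HepaRG cells. Concentrations: eight points, top 100 uM, half-log steps, 0.5% DMSO vehicle. Gain or loss of signal fitted relative to DMSO.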

[2] = read-out: Nuclear factor erythroid 2-related factor 2 (Homo sapiens) (UniProt Q16236); assay: LTEA_HepaRG_NFE2L2: Life Technologies and Expression Analysis (LTEA) Assay for Nuclear factor erythroid 2-related factor 2 (NFE2L2) Transcription Factor using HepaRG (AID 2283527)
Procedure, shortened: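 NFE2L2 transcript level was read by qRT-PCR (housekeeping ACTB/GAPDH/POLR2A normalisation) after 48 h chemical treatment of HepaRG in serum-free induction medium. Duplicate 8-point half-log curves, top 100 uM, 0.5% DMSO vehicle; up- or down-regulation fitted against vehicle.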

[3] = read-out: succinate dehydrogenase complex iron sulfur subunit B (SDHB), SDHB (gene 6390); assay: LTEA_HepaRG_SDHB: Life Technologies and Expression Analysis (LTEA) Assay for succinate dehydrogenase complex iron sulfur subunit B (SDHB) using HepaRG (AID 2283528)
Procedure, shortened: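 SDHB transcript level read by TaqMan qRT-PCR, housekeeping-normalised (ACTB, GAPDH, POLR2A), after 48 h chemical treatment of plated HepaRG cells; eight concentrations top 100 uM, half-log steps, 0.5% DMSO, duplicates; fitted both directions against DMSO.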

[4] = read-out: Signal transducer and activator of transcription 3 (Homo sapiens) (UniProt P40763); assay: LTEA_HepaRG_STAT3: Life Technologies and Expression Analysis (LTEA) Assay for Signal transducer and activator of transcription (STAT3) using HepaRG (AID 2283529)
Procedure, shortened: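 STAT3 transcript quantified by qRT-PCR against three housekeeping genes (ACTB, GAPDH, POLR2A), fitted both directions relative to DMSO. HepaRG cultures exposed 48 h to eight half-log concentrations, top 100 uM, 0.5% DMSO, serum-free induction medium.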

[5] = read-out: solute carrier (SLCO1B1), SLCO1B1 (gene 10599); assay: LTEA_HepaRG_SLCO1B1: Life Technologies and Expression Analysis (LTEA) Assay for solute carrier (SLCO1B1) using HepaRG (AID 2283530)
Procedure, shortened: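 HepaRG, serum-free induction medium, 48 h dosing, 8-pt half-log from 100 uM, 0.5% DMSO vehicle, duplicates. Readout: SLCO1B1 mRNA, qRT-PCR, ACTB/GAPDH/POLR2A normalization; up or down fit vs DMSO.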

[6] = read-out: sulfotransferase 2A1 (SULT2A1), SULT2A1 (gene 6822); assay: LTEA_HepaRG_SULT2A1: Life Technologies and Expression Analysis (LTEA) Assay for sulfotransferase 2A1 (SULT2A1) using HepaRG (AID 2283531)
Procedure, shortened: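 Transcript levels of SULT2A1, quantified by qRT-PCR and normalized to three housekeeping genes, serve as the readout. Human HepaRG cultures receive test chemicals for 48 h at up to 100 uM in half-log steps, with 0.5% DMSO vehicle.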

[7] = read-out: Transforming Growth Factor (TGFA), TGFA (gene 7039); assay: LTEA_HepaRG_TGFA: Life Technologies and Expression Analysis (LTEA) Assay for Transforming Growth Factor (TGFA) using HepaRG (AID 2283532)
Procedure, shortened: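 TGFA transcript quantified by qRT-PCR (Fluidigm arrays) against three housekeeping genes, after 48 hours chemical treatment of HepaRG cells. Top concentration 100 uM with half-log dilutions, 8 points, duplicates, 0.5% DMSO.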

[8] = read-out: Transforming Growth Factor (TGFB1), TGFB1 (gene 7040); assay: LTEA_HepaRG_TGFB1: Life Technologies and Expression Analysis (LTEA) Assay for Transforming Growth Factor (TGFB1) Transporter using HepaRG (AID 2283533)
Procedure, shortened: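 HepaRG, 48 h post-plating, switched to serum-free induction medium; chemicals 100 uM top, half-log, 8 pts, 0.5% DMSO, dup; 48 h exposure; RNA → Fluidigm TaqMan qRT-PCR; norm ACTB/GAPDH/POLR2A; bidirectional fit vs DMSO.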

TIMP1, TIMP1 (gene 7076) = assay: LTEA_HepaRG_TIMP1: Life Technologies and Expression Analysis (LTEA) Assay for TIMP1 using HepaRG (AID 2283534)
Procedure, shortened: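 Readout is TIMP1 mRNA level measured by qRT-PCR and normalized to three housekeeping genes. Human HepaRG cells were treated for 48 h in duplicate at eight concentrations up to 100 uM (0.5% DMSO); gain or loss fitted against DMSO.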

[9] = read-out: Tumor necrosis factor receptor 1 (TNFRSF1A), TNFRSF1A (gene 7132); assay: LTEA_HepaRG_TNFRSF1A: Life Technologies and Expression Analysis (LTEA) Assay for Tumor necrosis factor receptor 1 (TNFRSF1A) using HepaRG (AID 2283535)
Procedure, shortened: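 Read-out is TNFRSF1A transcript level by TaqMan qRT-PCR, normalized to three housekeeping genes, scored as gain or loss of signal versus 0.5% DMSO. Human HepaRG cells received test chemicals for 48 h at up to 100 uM (half-log series).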

Measured: AC50

Chain of Nuclear factor erythroid 2-related factor 2 (Homo sapiens) (Q16236 whole entry, looked up): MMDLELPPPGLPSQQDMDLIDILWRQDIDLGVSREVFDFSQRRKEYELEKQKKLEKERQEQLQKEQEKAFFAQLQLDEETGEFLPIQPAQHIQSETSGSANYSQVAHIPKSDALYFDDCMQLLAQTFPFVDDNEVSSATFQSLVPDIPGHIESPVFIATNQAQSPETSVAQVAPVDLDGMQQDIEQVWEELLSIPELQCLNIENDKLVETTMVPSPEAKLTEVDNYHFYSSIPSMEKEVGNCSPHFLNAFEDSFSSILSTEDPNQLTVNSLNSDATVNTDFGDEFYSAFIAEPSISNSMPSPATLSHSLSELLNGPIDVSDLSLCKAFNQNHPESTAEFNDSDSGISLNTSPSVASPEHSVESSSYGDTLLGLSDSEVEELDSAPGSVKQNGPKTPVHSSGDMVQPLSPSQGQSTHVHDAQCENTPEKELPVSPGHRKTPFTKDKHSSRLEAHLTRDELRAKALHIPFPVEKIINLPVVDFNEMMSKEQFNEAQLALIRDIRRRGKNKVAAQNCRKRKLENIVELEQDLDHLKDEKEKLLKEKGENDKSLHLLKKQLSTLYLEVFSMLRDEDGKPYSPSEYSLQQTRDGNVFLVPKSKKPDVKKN
Chain of Signal transducer and activator of transcription 3 (Homo sapiens) (P40763 whole entry, looked up): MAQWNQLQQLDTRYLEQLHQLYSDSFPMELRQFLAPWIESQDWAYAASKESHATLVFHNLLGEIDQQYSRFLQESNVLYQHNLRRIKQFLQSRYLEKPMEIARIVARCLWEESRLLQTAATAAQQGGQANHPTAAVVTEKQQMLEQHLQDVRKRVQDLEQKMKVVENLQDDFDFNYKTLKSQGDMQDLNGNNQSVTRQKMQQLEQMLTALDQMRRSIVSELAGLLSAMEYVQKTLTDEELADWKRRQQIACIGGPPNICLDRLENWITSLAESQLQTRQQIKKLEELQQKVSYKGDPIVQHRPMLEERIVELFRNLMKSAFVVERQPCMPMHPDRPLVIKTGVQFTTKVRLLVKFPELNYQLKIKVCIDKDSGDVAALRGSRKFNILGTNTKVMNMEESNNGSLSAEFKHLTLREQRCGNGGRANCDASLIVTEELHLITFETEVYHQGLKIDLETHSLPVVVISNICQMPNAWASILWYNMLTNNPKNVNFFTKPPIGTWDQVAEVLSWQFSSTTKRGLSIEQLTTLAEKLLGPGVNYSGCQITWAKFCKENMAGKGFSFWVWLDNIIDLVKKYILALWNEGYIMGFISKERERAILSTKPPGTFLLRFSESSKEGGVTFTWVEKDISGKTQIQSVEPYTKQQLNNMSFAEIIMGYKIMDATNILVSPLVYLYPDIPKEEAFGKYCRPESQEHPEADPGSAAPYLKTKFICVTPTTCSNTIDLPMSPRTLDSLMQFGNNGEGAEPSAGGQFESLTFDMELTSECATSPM

Oc1ccc2ccccc2c1
inactive: all assays above

O=CCCCC=O
not listed: [1]
inactive: all other assays above

OCCO
not listed: [1]
inactive: all other assays above

O=C(OCCCCCCOC(=O)c1ccccc1)c1ccccc1
inactive: all assays above

CCCCCCCCCCCC[N+](C)(C)C
inactive: [1] | [3] | [4] | [9]
active: [2] 76.9 µM | [5] 88.1 µM | [6] 93.5 µM | [7] 77 µM | [8] 50 µM | TIMP1, TIMP1 (gene 7076) 83.4 µM

CCCCCCCCCC(=O)O
inactive: all assays above

C[C@]12CC[C@@H]3c4ccc(O)cc4CC[C@H]3[C@@H]1CCC2=O
inactive: all assays above

Cc1ccc(C(C)C)cc1
inactive: all assays above

Clc1ccccc1C(c1ccccc1)(c1ccccc1)n1ccnc1
inactive: [1] | [4] | TIMP1, TIMP1 (gene 7076) | [9]
active: [2] 14.5 µM | [3] 90.5 µM | [5] 23.7 µM | [6] 23.3 µM | [7] 23.2 µM | [8] 91.9 µM

CN(C[C@@H](CC[N+]12CCC(C3CCCCC3)(CC1)CC2)c1ccc(Cl)c(Cl)c1)C(=O)c1cc(C(F)(F)F)cc(C(F)(F)F)c1
inactive: [1] | [2] | [4] | [9]
active: [3] 68.8 µM | [5] 33.9 µM | [6] 68 µM | [7] 50 µM | [8] 12.3 µM | TIMP1, TIMP1 (gene 7076) 68.7 µM

C[C@]12CC[C@@H]3c4ccc(O)cc4CC[C@H]3[C@@H]1CC[C@H]2O
active: [5] 77.5 µM | [6] 6.71 µM | [8] 50 µM
inactive: all other assays above

OC12N=C(c3ccccc3)SC1Cc1cc(Cl)ccc12 (stereo not given)
active: [4] 0.925 µM | [5] 32.9 µM | [6] 14 µM
not listed: [1]
inactive: all other assays above

CCCOC(=O)c1cc(O)c(O)c(O)c1
inactive: all assays above

O=C1O[C@H]([C@@H](O)CO)C(O)=C1O
inactive: all assays above

Cc1ncc(CO)c(CO)c1O
inactive: all assays above

CC(C)(c1cc(Br)c(O)c(Br)c1)c1cc(Br)c(O)c(Br)c1
active: [1] 86.6 µM | [6] 91.4 µM | [7] 89.1 µM
inactive: all other assays above

CC1(C)NC(=O)N(c2ccc([N+](=O)[O-])c(C(F)(F)F)c2)C1=O
active: [3] 50 µM | [5] 69.3 µM | [6] 84.1 µM | [7] 50 µM
inactive: all other assays above

c1ccc(C[n+]2cccc3ccccc32)cc1
inactive: [1] | [3] | [8] | TIMP1, TIMP1 (gene 7076)
active: [2] 13.6 µM | [4] 20.5 µM | [5] 31.1 µM | [6] 32.4 µM | [7] 63 µM | [9] 27.3 µM

CCOC(=O)O[C@H](C)OC(=O)c1ccc2c(c1)cc(C(=O)NC1CCN(C(C)C)CC1)n2Cc1cc(-c2ccc(Cl)s2)on1
inactive: all assays above

CC(=O)N1CCN(c2ccc(OC[C@H]3CO[C@](Cn4ccnc4)(c4ccc(Cl)cc4Cl)O3)cc2)CC1
active: [2] 12 µM | [3] 30.8 µM | [4] 35 µM | [5] 22.8 µM | [6] 12.2 µM | [7] 12.1 µM | [8] 90.9 µM | TIMP1, TIMP1 (gene 7076) 83.1 µM | [9] 75.9 µM
inactive: [1]

Cc1occc1C(=O)Nc1ccc(C(=O)N2CCC(F)(F)/C(=C\C(=O)N3CCC(N4CCCCC4)CC3)c3ccccc32)cc1
inactive: all assays above

Clc1cc(Cl)c2c(c1)N=C1CCCCCN1C2
inactive: all assays above

NCc1cccc(C2CCN(C(=O)c3ccc(C#Cc4ccccc4F)o3)CC2)c1
active: [5] 88.5 µM | [6] 92.9 µM | TIMP1, TIMP1 (gene 7076) 85.9 µM | [9] 91.9 µM
inactive: all other assays above

COc1ccc2cc(S(=O)(=O)N[C@H](CC(=O)N[C@H](Cc3ccc(CN4[C@H](C)CCC[C@@H]4C)cc3)C(=O)N(C)C(C)C)c3ccc4c(c3)OCO4)ccc2c1
active: [2] 21.8 µM | [3] 22 µM | [4] 12.4 µM | [5] 26.3 µM | [6] 75.2 µM | [7] 25.3 µM | [8] 12.8 µM | TIMP1, TIMP1 (gene 7076) 30.8 µM | [9] 21.2 µM
inactive: [1]

Cc1ccc2oc(CN(Cc3ccccc3)C(=O)Nc3c(F)cc(F)cc3F)c(-c3ccc(Cl)cc3)c2c1
inactive: all assays above

COc1cc(C(=O)NC2CCN(C)CC2)ccc1Nc1ncc2c(n1)N(C1CCCC1)CC(F)(F)C(=O)N2C
active: [2] 25.4 µM | [3] 12.7 µM | [4] 27.3 µM | [5] 7.47 µM | [6] 11.6 µM | [8] 3.64 µM | TIMP1, TIMP1 (gene 7076) 11.9 µM | [9] 4.65 µM
inactive: [1] | [7]

O=C1CCC(C2CCCCC2)CC1
not listed: [3] | [6]
inactive: all other assays above

COc1cccc([C@H](O)C2CCN(CCc3ccc(F)cc3)CC2)c1OC
inactive: all assays above

Cc1c2ccccc2c(C)c2c1ccc1ccccc12
active: [2] 90.5 µM | [5] 59.5 µM | [6] 71.1 µM | [7] 63.3 µM | [8] 35 µM
inactive: [1] | [3] | [4] | TIMP1, TIMP1 (gene 7076) | [9]

CO[C@H]1/C=C/O[C@@]2(C)Oc3c(C)c(O)c4c(O)c(c(/C=N/N5CCN(C)CC5)c(O)c4c3C2=O)NC(=O)/C(C)=C\C=C\[C@H](C)[C@H](O)[C@@H](C)[C@@H](O)[C@@H](C)[C@H](OC(C)=O)[C@@H]1C
active: [4] 7.81 µM
inactive: all other assays above

O=C(O)c1ccccc1C(=O)OCc1ccccc1
inactive: all assays above

CC/C(=C(/CC)c1ccc(O)cc1)c1ccc(O)cc1
inactive: [1] | [5] | TIMP1, TIMP1 (gene 7076)
active: [2] 89.9 µM | [3] 50 µM | [4] 90.8 µM | [6] 93.7 µM | [7] 81.3 µM | [8] 90.8 µM | [9] 93.8 µM

O=c1[nH]sc2ccccc12
inactive: all assays above

CCCCOC(=O)c1ccc(O)cc1
inactive: all assays above

CCCCCCCCCCCO
inactive: all assays above

CC(C)(C)c1csc(-c2cc3cc(OCc4ccccc4CC(=O)O)ccc3o2)n1
active: [1] 93.4 µM | [3] 84.8 µM | [4] 91 µM | [5] 50 µM | [6] 34 µM | [7] 85.4 µM | [8] 81.9 µM | TIMP1, TIMP1 (gene 7076) 78.4 µM | [9] 83.2 µM
inactive: [2]
